± gives the standard deviation of the averaged measurements. Whole data set: some 25,000 sequences, median “ln(normalized median fluorescence intensity)” near 8.6, cut for the highest 2% near 10. The full list was thinned out, with the highest values kept by preference.
Test system: PfAP2-EXP AP2 domain (GST-tagged)
Test: gcPBM binding intensity (ln(normalized median fluorescence intensity)); higher = stronger DNA binding
How it was run: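 Each value is the highest Masliner-normalised natural-log median intensity across replicate spots of either orientation of a probe. The probes were primer-extended double-stranded 36-bp intergenic genomic sequences on an Agilent 4 × 180k array, alongside negative controls, exposed for 1 h to GST-tagged P. falciparum DNA-binding domains expressed in E. coli. Bound protein was picked up with Alexa488 anti-GST antibody and scanned at 488 nm.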

| Sequence | gcPBM binding intensity (ln) |
| --- | --- |
| AAAAAAAAAAAGCACACACACATATGCGTATATATA [CACACA_site954] | 8.49 ± 0.57 |
| TAAAAAATTTTATATTCACACACATATATATATATA [CACACA_site8109] | 10.1 ± 0.31 |
| TAAAAGTTCACCTGTACACACATATAAATATGTACA [CACACA_site6901] | 8.47 ± 0.33 |
| TGTTATATATGTAATTGTACACTTATACAAAATTAT [XGTACX_site6350] | 8.52 ± 0.22 |
| AAAAAATTAAAAATCACACATAAATATATATAAAAA [CACACA_site4192] | 8.45 ± 0.4 |
| CTACATAAAAAAATATGTACATATATATATATATAT [XGTACX_site667] | 10 ± 0.46 |
| TATATATATACATACATACACACATATATATATATA [CACACA_site4109] | 10.1 ± 0.67 |
| ATTTTTTTTCTTTTTTTTTTACATTTTTTTCTTTTT [CACACA_negctrl_site1289] | 8.51 ± 0.45 |
| TATATATATATATATACACACATATATATATTTATA [CACACA_site627] | 10.3 ± 0.18 |
| TTAATCCTTTTTAAAAGTACACATATATATATATAT [XGTACX_site962] | 10.2 ± 0.38 |
| ATAATCATAAAATAAACACACATATATAAATATATT [CACACA_site276] | 8.27 ± 0.47 |
| TAAAAATTACTATATGAACACACATGATTAGATATA [CACACA_site9012] | 8.43 ± 0.49 |
| ATAAATATATTTAAATGTACATAATATATATATATA [XGTACX_site5137] | 9.96 ± 0.18 |
| TTGTATCCTTAATGCATGCACCAAATAACAAAAGTA | 10.2 ± 0.38 |
| ATATATATATATATATGTACATATGTCAACTGTCTA [XGTACX_site8636] | 10.3 |
| GTGTAATATATTTTTCGTACATATTATATATATATA [XGTACX_site1675] | 9.8 ± 0.37 |
| TATATACATTTTTATGTGCACATTTTATTTTTAAAT | 9.15 ± 0.31 |
| AAATTATATCCCCTTTGTACTTACAGATCTTTATAC [XGTACX_site8163] | 8.77 ± 0.51 |
| TATAATAATATTATAGTGCATATTATTTATATATAA [GTGCAC_site9820] | 8.22 ± 0.2 |
| ATTTTATTTATATACACACACATATATATATTATAT [CACACA_site822] | 8.77 ± 0.44 |
| ACATACATACACCCACGTACGTACCGAAACACCACC [XGTACX_site1212] | 9.11 ± 0.35 |
| TGTATAATCATATATACACACACATATATATATATA [CACACA_site8674] | 10.1 ± 0.24 |
| TTAACTCAAGAGTGTACACATATATATATATATATA [CACACA_site4334] | 10.2 ± 0.47 |
| TTAATAAACCTTAGATGTACAGTTATATATAAAATA [XGTACX_site6681] | 8.54 ± 0.52 |
| AAAATATTTATTTTTTGTACACATAAAAACGCACTT [XGTACX_site4132] | 8.62 ± 0.11 |

| Sequence | gcPBM binding intensity (ln) |
| --- | --- |
| ATAATAAAAATAAAATGTACATACATAAATATATAT [XGTACX_site6228] | 8.62 ± 0.28 |
| TAAAGTTTTTTTTTAACACACACATAATAAAATAAA [CACACA_site8042] | 8.46 ± 0.51 |
| ATAAATATAGGACACACACACATATTATATATATAT [CACACA_site5658] | 9.65 ± 0.12 |
| TAATATAACAAAAAAATAAAATAAAATAAAAAATAA [CACACA_negctrl_site109] | 8.4 ± 0.41 |
| ATTATTTAGAAATGAGCACACAAAAAGAAGAATTTT [CACACA_site7913] | 8.65 ± 0.52 |
| ATATATATATATATATGTACTAATTAATATTTCGAG [XGTACX_site580] | 10.2 ± 0.47 |
| TATATATATATATATACATGCATTTCTCATGTACAT [TGCATGCA_site621] | 10.2 ± 0.33 |
| TGTATAATATTTGGTGCACACAAATTAACAACTGTT [CACACA_site9245] | 9.21 ± 0.32 |
| ACAACATATGTTATCACACACATATAAATATAAATA [CACACA_site7038] | 8.41 ± 0.54 |
| AATTATATACATAAGTGTACATAATATATAAACATA [XGTACX_site793] | 8.31 ± 0.28 |
| TACAATTTTTTAAATGCACACAAAAGGAATAAATAA [CACACA_site8075] | 8.78 ± 0.16 |
| ATTTGTTCATTTGGTTGTACATAATTTATTTTTATA [XGTACX_site785] | 8.75 ± 0.33 |
| TTTTTTTTTTTTGTCACACATATGGAATATATCTAT [CACACA_site5899] | 8.54 ± 0.54 |
| ATGTGTGTATTTTATAGTACAGTTACAAGCATTTTT [XGTACX_site6351] | 8.57 ± 0.35 |
| TATGTATATTTTTTTGTGCACATATATATATATATA | 10.2 ± 0.26 |
| AAAAAAATATATATATATATATATATATATATATAT [TGCATGCA_negctrl_site7] | 10.1 ± 0.26 |
| TTATTTTTATATTTCACACACATATACTTTTACATA [CACACA_site4097] | 8.8 ± 0.47 |
| TGAACAGACGAGCACACACACACATATATATATATA [CACACA_site1019] | 10.2 ± 0.26 |
| AAATAAAATAAAATAAAATAAAATAAAATAAAATAA [XGTACX_negctrl_site142] | 8.49 ± 0.28 |
| ATTTATTGACTATTTACACACATATTTATTATAATA [CACACA_site1624] | 8.9 ± 0.52 |
| TTATAAATATTCTTGGGTACTTAAGATGATATGTAA [XGTACX_site5496] | 8.34 ± 0.39 |
| ATATTATCATTTTTTTTAATGGAAAAAAAAAAAAAA [CACACA_negctrl_site1298] | 8.2 ± 0.61 |
| TTTTTTTTTTTTTTTTTTTTTTTATGTTCTTAAAAA [GTGCAC_negctrl_site62] | 8.02 ± 0.67 |
| ATATATATATATATAGTGCAAATAAAAAATAGACAA [GTGCAC_site9796] | 10.2 ± 0.3 |
| GGATAATATATTAGAACACACATATAGATGTAAAAA [CACACA_site6229] | 8.57 ± 0.54 |

| Sequence | gcPBM binding intensity (ln) |
| --- | --- |
| ATATAAGTACGGCATGCATGCACATTTTTTTATTCC [TGCATGCA_site101] | 10.3 ± 0.23 |
| AATAAATAAATATATTGTACATATATATATATATAT [XGTACX_site8627] | 10.2 ± 0.4 |
| TATAAGTTTATATATACACACATATATATATATATA [CACACA_site3274] | 10.2 ± 0.34 |
| AAAAAAATGAAACACACACACACATATATATATATA [CACACA_site1043] | 10.1 ± 0.26 |
| ATTATAAGAAGGGGGGGTACATAAATATAAATGTAT [XGTACX_site5624] | 10.4 ± 0.2 |
| AATAATGTATGAAATAAACACACAAGTAAGTACATA [CACACA_site8776] | 8.85 ± 0.39 |
| AATGTGATAATATACACACACGCATATATATATATA [CACACA_site323] | 10.2 ± 0.2 |
| AAATCGAACAAATTATGTACTAAAAAAAAAATTTAT [XGTACX_site6399] | 8.39 ± 0.4 |
| TATTAATTTTTATTATGTACATAAATAATTTATATT [XGTACX_site5456] | 8.39 ± 0.28 |
| TTGTTGATTGTTATTTATCATTAGATGTAAAATATG [CACACA_negctrl_site927] | 8.39 ± 0.3 |
| TATATATATATATTCACACATAAATATATGCACCCA [CACACA_site4263] | 9.96 ± 0.2 |
| ATTTTGTTTTTTTTTGCACACCATAAGGAGTGTAGG [CACACA_site1414] | 8.84 ± 0.41 |
| GGTATACACAAGTATACACACATATAAATATAAATA [CACACA_site7511] | 8.5 ± 0.45 |
| AGAATAATAAAATGGGTGCAATAGTTTTTTTTTTTT [GTGCAC_site9823] | 8.59 ± 0.13 |
| GAAATTATGTAAAAAAGTACTAACATACATATATAT [XGTACX_site1794] | 8.61 ± 0.32 |
| TTAAAAAAAAAACACACACACATACACATATATATA [CACACA_site3299] | 8.77 ± 0.33 |
| AATCATTAAAGCATAATGTTTATGATCAATATGAAA [CACACA_negctrl_site887] | 8.27 ± 0.33 |
| AAAAAAAGGTAAAATTGTACATACGCACAAAAATAT [XGTACX_site2887] | 8.73 ± 0.33 |
| TATATATATATAATAGTGCATAAATAAATATATAAA | 9.65 ± 0.057 |
| GGGAGGATATTACACAGTACCCAGAAAATCTACGGA [XGTACX_site2551] | 8.8 ± 0.43 |
| TTTTTTTTTTTTTCAAGTACATATATATATATATAA [XGTACX_site2098] | 8.44 ± 0.45 |
| TTTCCTAGCACATGCACACAAAAAAAAAAAAAAAAA [CACACA_site1404] | 8.35 ± 0.35 |
| TTATACTATTTTTATACATGCATTTCTATATATTTT [TGCATGCA_site316] | 9.3 ± 0.28 |
| AACTTATTTAAATTCACACATATATAAAATACTTAT [CACACA_site4394] | 8.38 ± 0.42 |
| TTCACTTTTTTTTTTTTTTTTTTTTTTTTTTTTATT [GTGCAC_negctrl_site350] | 8.07 ± 0.56 |

| Sequence | gcPBM binding intensity (ln) |
| --- | --- |
| ACATATAATATATATATATATATATATATATATAAT [GTGCAC_negctrl_site648] | 8.66 ± 0.18 |
| TATATTATGACCACCACACACCTATACACATAACAT [CACACA_site7199] | 8.88 ± 0.43 |
| AGCTCTCAAAATTATTCACACGTGTCCTGTTATATA [CACACA_site5415] | 9.26 ± 0.47 |
| ATTGGACTATAAATAGGTACACATATATATATATAT [XGTACX_site7562] | 10.4 ± 0.33 |
| TATTAATTAAACCATACACACATAATTTTTTTATAA [CACACA_site843] | 8.21 ± 0.43 |
| GTTATATTTAAAATAGTGCAATAAAAATAATAATAT | 8.89 ± 0.2 |
| AGAAATGAAATATACACACATACATATATACATATA [CACACA_site4033] | 8.49 ± 0.27 |
| TTAGGCAAGGCGGGGGGTACGTTTTTATATAATTAT [XGTACX_site8029] | 10.7 ± 0.18 |
| CATTATATGATTTATGTGCACATTCATTTATTTTAA | 8.83 ± 0.099 |
| TTTTTTTTGTATTAATGTACATATAACTTTTTTTTT [XGTACX_site7903] | 8.48 ± 0.47 |
| TATACATTTATGTACACACACATATAGGTATATTTA [CACACA_site7408] | 8.47 ± 0.099 |
| TTTTTTAAAATAATAGGTACACATAAAAAAAAAAAA [XGTACX_site2517] | 8.72 ± 0.67 |
| GTATATAAGTATATATGTACATATATTTTATATATA [XGTACX_site4745] | 8.42 ± 0.23 |
| TATACAGACAGACACACACACATATATATATATATA [CACACA_site1734] | 10.1 ± 0.42 |
| ACACATAAATGAATAAATAAATAAATATAAATATAA [CACACA_negctrl_site1784] | 8.36 ± 0.29 |
| ATATTTTATTTATATACACACACATATATATATTAT [CACACA_site8177] | 8.79 ± 0.47 |
| TAATAAAATGTACACGCATGCAATAGAATATAAAGT [TGCATGCA_site905] | 10.3 ± 0.79 |
| TACAATTCGTAATACACACACATATAAATAAATATT [CACACA_site7720] | 8.44 ± 0.38 |
| ATATATTTCATTTTTGTACACACAACGTTGGAGGGT [CACACA_site8999] | 8.84 ± 0.39 |
| TTTCGTAACTATTTGTGTACATATATATATATATAT [XGTACX_site2920] | 10.3 ± 0.29 |
| ATAAATTGAAGTAAATTTGACCTTTTTTTTTTTTTT [GTGCAC_negctrl_site354] | 8.31 ± 0.27 |
| TCATTCCATACTTTAACACACAAATATATTTAATCC [CACACA_site145] | 8.76 ± 0.53 |
| GAGGTCTTTTTTAATGTGCACATATATATATATATA | 10.3 ± 0.25 |

— the supplement of paper PMC11417369
